From PubChem
Hits are enriched below; roughly 4% of the tested compounds scored in any of these assays.
CF NFkB block: inhibitors of cystic fibrosis induced NF-kB. KKLEB NF-kB-GFP reporter, PAF-induced, GFP fluorescence overnight. inhibition, % at 5 µM. hit rate 0.86% among 360,000;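 active = at least 50% inhibition at 5 µM, scaled per plate between neutral and stimulator controls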;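 note: PAF is a Pseudomonas aeruginosa culture filtrate used as stimulus; plate controls were PAF-stimulated DMSO wells for no effect and unstimulated DMSO wells for full effect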
TROY signal inh: inhibitors of TROY-dependent NF-kB signaling; hit rate 0.98% among 360,000; Q293 LMP1-TROYcd NF-kB luciferase reporter, 4 h; inhibition, % at 10 µM;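 active = compounds whose plate-normalised and pattern-corrected inhibition of the luciferase reporter signal at the single screening dose is 50% or more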
KKLEB cytotox: reduces viability of KKLEB cystic fibrosis airway cells; AID 602141; hit rate 0.36% among 360,000; KKLEB CF airway cells viability, ATPlite luminescence, overnight; stronger effect = lower value; cells stimulated with P. aeruginosa culture filtrate; activity change (cytotoxicity), % at 5 µM;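 active = corrected activity change at or below -50% at 5 µM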
Peg3 promoter: inhibitors of Peg3 promoter | HeLa PEG-Prom luciferase reporter, luminescence, overnight | inhibition, % at 20 µM | hit rate 1.7% among 360,000 | AID 588405;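 active = inhibition of at least 50% at 20 µM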
TWEAK Fn14 block: inhibitors of TWEAK-Fn14 interaction signaling | TWEAK-stimulated Fn14 reporter cells, luciferase luminescence, 8 h | inhibition, % at 10 µM | hit rate 2% among 360,000 | AID 1159606; in the data active = inhibition above about 50%
HIF-2a block: blocks HIF-2a reporter activity. 786-0 RCC cells HIF-2a reporter, luciferase luminescence, overnight. inhibition, % at 18.8 µM. hit rate 0.72% among 360,000;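 active = inhibition of the luminescence signal of 40% or more relative to plate controls, in a single-dose primary screen at 18.75 µM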
Numbers without * were called inactive; x = no result given; ! = not active in a repeat.

SMILES	CF NFkB block	TROY signal inh	KKLEB cytotox	Peg3 promoter	TWEAK Fn14 block	HIF-2a block
O=C1NC[C@@H](CCCCN2C[C@H](Cc3ccc(O)cc3)N(Cc3ccccc3)C(=O)C2=O)N(CCC2CCCCC2)C1=O	x	-19.1	x	x	-3.2	2.6
Cc1nnc(N(CCC#N)CCC#N)s1	-8.7	x	15.5	12.8	84.8*	11.6
O=C1S/C(=C\c2ccc(N3CCOCC3)o2)C(=O)N1Cc1ccc(F)cc1	-5.7	14.5	-23.3	5.3	51.9*	-20.8
OC(c1cc(-c2ccc(Cl)cc2)nc2ccccc12)C1CCCCN1 (centres undefined)	18.3	-25.1	-11.6	108.9*	-6.3	-19.9
Cc1cc(=O)[nH]c2c1cnn2C(C)c1ccccc1 (centres undefined)	-26.1	5.2	13.6	-0.7	9.2	15.1
Cc1cc(Br)ccc1NC(=O)CN(C)C(=O)C1CCN(c2ncnc3sc(C)c(C)c23)CC1	36.8	44.5	-6.3	34.6	58.9*	5.5
O=C(c1cnc2ccc3ccccc3c2c1)c1cc(F)ccc1O	-16.2	42.0	-19.6	-19.6	64.3*	-45.3
CCN1CCN(Cc2ccc(NC(=O)c3cc(NC(=O)c4cc(C)on4)cc(OC)c3)cc2C(F)(F)F)CC1	15.5	2.3	4.9	57.4*!	0.2	-28.2
O=C(Nc1ccc2c(c1)OCCO2)C(c1ccnc2ccccc12)N1CCN(c2ccc(F)cc2)CC1 (centres undefined)	-21.6	14.4	10.3	6.3	-44.6	-38.6
Cc1ccc(C(=O)OCC(=O)NCc2ccc3c(c2)OCO3)o1	-27.9	-8.9	1.7	19.0	8.9	15.8
CCNC(=O)C1(C)CCN1Cc1cc(-c2ccccc2)n(C)n1 (centres undefined)	-46.0	-4.7	6.3	-14.1	-6.7	-4.2
CCCCC(CC)CO (centres undefined)	17.7	9.5	8.2	109.6*	2.9	7.8
O=C1CCC(=O)N1Cc1c(Cl)cccc1Cl	15.7	-16.4	4.4	10.1	-2.1	7.1
O=C(/C=C/c1ccco1)Nc1scc(-c2ccccc2)c1C(=O)O	1.2	15.4	-3.9	-115.9	66.9*	-87.4
CC(=O)Nc1ccc(-c2csc(Nc3cc(C)ccn3)n2)cc1	-24.4	30.0	-2.4	-207.3	50.3*	-163.3
CCOC(=O)CCc1nc2ccccc2[nH]1	-10.1	4.7	-7.0	-4.8	34.0	-30.9
COc1ccc(C(C)NCCC(c2ccc(OC(C)C)cc2)c2ccccc2OC)cc1 (centres undefined)	-1.5	-14.7	0.3	103.9*	-1.8	27.0
CCCCN1CC(COCc2ccccc2)Oc2cccc(Oc3ccc(OC)cc3)c2S1(=O)=O (centres undefined)	6.2	-3.9	7.5	4.3	-5.6	14.6
O=C1CNC(=S)N1CCCc1ccccc1	18.2	-14.9	2.3	19.8	9.2	1.4
COc1ccc(NC(=O)Cc2coc3cc(C)c(C(C)C)cc23)cc1S(=O)(=O)N1CCOCC1	-4.1	28.0	2.8	23.1	53.0*	4.8
O=C(NCC(=O)N1CCN(S(=O)(=O)c2ccccc2C(F)(F)F)CC1)c1sc2ccccc2c1Cl	48.4	18.2	-55.2*	11.2	-39.8	4.9
CC12C=CC(=O)C=C1CCC1C2C(=O)C[C@@]2(C)C1CCC2(O)C(=O)CO (some centres undefined)	12.1	-1.6	0.6	-10.3	-7.3	2.2
CCOC(=O)c1cn[nH]c1NC(=S)Nc1ccc(Cl)cc1	21.0	61.0*	-3.5	-368.4	60.5*	-267.3
Cc1nn(-c2ccccc2)c2nc(N)c(C#N)c(-c3ccc(F)cc3)c12	26.3	13.7	-19.2	90.8*	11.8	30.2
Cc1ccc(-c2nn(-c3ccccc3)cc2/C=N/NC(=O)c2ccc(Br)o2)cc1	-14.0	9.8	9.1	-122.0	35.0	-95.0
SMILES	CF NFkB block	TROY signal inh	KKLEB cytotox	Peg3 promoter	TWEAK Fn14 block	HIF-2a block
COCc1c(C(=O)NCc2ccccc2CN2CCCC2)oc2ccccc12	8.0	11.9	-1.0	0.3	11.4	12.1
Cc1ccccc1Oc1cc(NC(=O)CCCn2nc(C)c([N+](=O)[O-])c2C)cc([N+](=O)[O-])c1	8.0	42.8	-12.5	33.9	63.3*	8.0
CC(C)COC(=O)N(C)C[C@@H]1OCc2cnnn2CCCC(=O)N([C@@H](C)CO)C[C@H]1C	-9.1	-0.7	-2.3	0.2	-17.5	-5.0
O=C(O)c1cccc(Nc2ncnc3ccc(Br)cc23)c1	0.2	-11.5	-7.4	0.9	-6.1	0.7
O=C(CSc1nc(=O)[nH]c2c1CCCC2)Nc1cc(C(F)(F)F)cc(C(F)(F)F)c1	7.9	15.4	-5.3	26.1	12.9	2.1
COc1cccc(/C=N/Nc2ncnc(N)c2[N+](=O)[O-])c1OC	-3.7	42.9	5.6	47.4	83.6*	18.1
Cc1ccccc1-n1ncc2c([N+](=O)[O-])cc([N+](=O)[O-])cc21	6.3	51.4*	-17.9	-142.0	1.7	-90.7
CN1C(=O)C2C3c4ccccc4C(c4ccccc43)[C@@H]2C1=O (some centres undefined)	-7.5	13.2	6.2	7.2	2.7	21.4
CCOc1ccccc1N1CCN(CC(O)COC2CCCc3ccccc32)CC1 (centres undefined)	4.0	11.7	-2.6	3.3	-25.8	14.6
O=C(NCC1CCCCC1)C1(CC2CC(c3ccc(Cl)cc3)=NO2)CCNCC1 (centres undefined)	19.2	-42.8	-21.0	96.8*	-6.7	-148.9
Cc1ccc2nc(NC(=O)c3ccccc3F)sc2c1	20.0	7.5	-22.2	-16.3	68.9*	-69.0
C/C(=N\Nc1nnc(-c2ccccc2)c(-c2ccccc2)n1)c1cccc([N+](=O)[O-])c1	33.8	-18.2	-51.3*	19.2	2.4	10.1
C=CCn1c2ccccc2c2nnc(SCCCn3c(=O)[nH]c4ccccc43)nc21	-7.2	68.4*	-1.5	65.3*	59.7*	28.4
COc1ccc(OC)c(NC(=O)CSc2nc3ccccc3c(=O)n2CCNC(C)=O)c1	-8.9	-16.2	-8.0	13.1	75.9*	23.3
CC1C=CC(C)C(C(=O)c2ccccc2)C1C(=O)c1ccccc1 (centres undefined)	-4.8	-12.6	-3.2	15.2	-2.1	13.6
Cc1ccc(S(=O)(=O)c2nc(Nc3ccccc3)sc2Cl)cc1	13.3	53.9*	-8.6	20.4	45.6	18.7
COc1ccc(N(CCCN2C(=O)c3cccc4cccc(c34)C2=O)C(=O)c2cccnc2)cc1	18.8	7.2	-15.4	38.1	-4.3	9.6
Cc1ccc(-c2nc(Nc3cccc(O)c3)c3ccccc3n2)cc1	-15.1	-2.2	-13.7	10.1	30.9	-34.6
